Experimental data reported in PubChem BioAssay AID1159580 (chemical genetic matrix, 2015).
The whole screen tested about 5,500 compounds, of which about 2,000 (36%) were called active. Not shown: some 18% with an inconclusive outcome. No stated cut-off is given here; in the data, active means normalized growth mostly below about 0.91 (no sharp cut-off); inconclusive means no clear call, values can overlap the other calls; inactive means mostly above about 0.92. The list shows a part of the results.

Assay: chemical genetic growth profiling, strain panel (AID 1159580);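 further: tested at 20 µM; growth read once vehicle control cultures reached saturation at 30 °C; 1 = growth at the plate median or of vehicle wells; lower values mean less growth of the strain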
Settings: S. cerevisiae deletion strains, growth OD
[1] = locus YAR019C, strain CDC15, active compounds read low
[2] = locus YBL105C, strain PKC1, active compounds read low
[3] = locus YBR135W, strain CKS1, active compounds read low
[4] = locus YBR136W, strain MEC1, active compounds read low
[5] = locus YBR160W, strain CDC28, active compounds read low
[6] = locus YDL017W, strain CDC7, active compounds read low
[7] = locus YDL028C, strain MPS1, active compounds read low
[8] = locus YDL101C, strain DUN1, active compounds read low
[9] = locus YDL108W, strain KIN28, active compounds read low
[10] = locus YDL132W, strain cdc53, active compounds read low
[11] = locus YDL214C, strain PRR2, active compounds read low
[12] = locus YDR052C, strain DBF4, active compounds read low
[13] = locus YDR054C, strain cdc34, active compounds read low
[14] = locus YDR226W, strain ADK1, active compounds read low
[15] = locus YDR477W, strain SNF1, active compounds read low
[16] = locus YER123W, strain YCK3, active compounds read low
[17] = locus YER133W, strain GLC7, active compounds read low
[18] = locus YFL009W, strain cdc4, active compounds read low
[19] = locus YFL029C, strain CAK1, active compounds read low
[20] = locus YFR003C, strain YPI1, active compounds read low
[21] = locus YFR019W, strain FAB1, active compounds read low
[22] = locus YFR028C, strain CDC14, active compounds read low
[23] = locus YGR040W, strain KSS1, active compounds read low
[24] = locus YGR052W, strain FMP48, active compounds read low
[25] = locus YGR092W, strain DBF2, active compounds read low
[26] = locus YHR030C, strain SLT2, active compounds read low
[27] = locus YHR079C, strain IRE1, active compounds read low
[28] = locus YHR082C, strain KSP1, active compounds read low
[29] = locus YHR205W, strain SCH9, active compounds read low
[30] = locus YIL147C, strain SLN1, active compounds read low
[31] = locus YJL095W, strain BCK1, active compounds read low
[32] = locus YJL128C, strain PBS2, active compounds read low
[33] = locus YJL157C, strain FAR1, active compounds read low
[34] = locus YJR016C, strain ILV3, active compounds read low
[35] = locus YJR066W, strain TOR1 (second series), active compounds read low
[36] = locus YJR066W, strain TOR1, active compounds read low
[37] = locus YKL048C, strain ELM1, active compounds read low
[38] = locus YKL067W, strain YNK1, active compounds read low
[39] = locus YKL101W, strain HSL1, active compounds read low
[40] = locus YKL193C, strain SDS22, active compounds read low
[41] = locus YKL203C, strain TOR2, active compounds read low
[42] = locus YLR113W, strain HOG1, active compounds read low
[43] = locus YLR133W, strain CKI1, active compounds read low
[44] = locus YLR403W, strain SFP1, active compounds read low
[45] = locus YML070W, strain DAK1, active compounds read low
[46] = locus YMR001C, strain CDC5, active compounds read low
[47] = locus YMR205C, strain PFK2 (second series), active compounds read low
[48] = locus YMR277W, strain FCP1, active compounds read low
[49] = locus YNL006W, strain LST8, active compounds read low
[50] = locus YNL020C, strain ARK1, active compounds read low
[51] = locus YNL161W, strain CBK1, active compounds read low
[52] = locus YNL183C, strain NPR1, active compounds read low
[53] = locus YNL207W, strain RIO2, active compounds read low
[54] = locus YNL222W, strain SSU72, active compounds read low
[55] = locus YNL307C, strain MCK1 (second series), active compounds read low
[56] = locus YOL078W, strain AVO1, active compounds read low
[57] = locus YOL136C, strain PFK27, active compounds read low
[58] = locus YOR061W, strain CKA2, active compounds read low
[59] = locus YOR119C, strain RIO1, active compounds read low
[60] = locus YOR231W, strain MKK1, active compounds read low
[61] = locus YOR329C, strain SCD5, active compounds read low
[62] = locus YPL031C, strain PHO85, active compounds read low
[63] = locus YPL153C, strain RAD53, active compounds read low
[64] = locus YPL204W, strain HRR25, active compounds read low
[65] = locus YPL209C, strain IPL1, active compounds read low
[66] = locus YPL256C, strain CLN2, active compounds read low
[67] = locus YPR025C, strain CCL1, active compounds read low
[68] = locus YPR106W, strain ISR1, active compounds read low
[69] = locus YPR111W, strain DBF20, active compounds read low
[70] = strain NNK1, active compounds read low
[71] = strain TSCII, active compounds read low

Measured: normalized growth

CS/C(Nc1cccc(C(F)(F)F)c1)=C(/C#N)S(=O)(=O)c1ccc(Cl)cc1
inactive: [1] 0.951 | [2] 0.945 | [3] 0.953 | [4] 0.941 | [5] 0.948 | [6] 0.948 | [7] 0.957 | [8] 0.953 | [9] 0.949 | [10] 0.953 | [11] 0.96 | [12] 0.932 | [13] 0.946 | [14] 0.931 | [15] 0.963 | [16] 0.941 | [17] 0.971 | [18] 0.942 | [19] 0.934 | [20] 0.944 | [21] 0.957 | [22] 0.948 | [23] 0.947 | [24] 0.943 | [25] 0.937 | [26] 0.996 | [27] 0.987 | [28] 1.01 | [29] 0.914 | [30] 0.953 | [31] 0.916 | [32] 0.935 | [33] 0.954 | [34] 0.944 | [35] 0.95 | [36] 0.988 | [37] 0.946 | [38] 0.972 | [39] 0.954 | [40] 0.951 | [41] 1 | [42] 0.882 | [43] 0.945 | [44] 0.925 | [45] 0.962 | [46] 0.948 | [47] 0.978 | [48] 0.956 | [49] 0.958 | [50] 0.943 | [51] 0.94 | [52] 0.992 | [53] 0.936 | [54] 0.957 | [55] 0.926 | [56] 0.951 | [57] 0.915 | [58] 0.985 | [59] 1.01 | [60] 0.94 | [61] 0.951 | [62] 0.956 | [63] 0.973 | [64] 0.911 | [65] 0.943 | [66] 0.981 | [67] 0.946 | [68] 0.954 | [69] 0.949 | [70] 0.947 | [71] 0.942

N#C/C(=N/Nc1cccc(C(F)(F)F)c1)C(=O)c1csc(-c2cccnc2)n1
active: [16] 0.56 | [21] 0.364 | [24] 0.566 | [25] 0.297 | [26] 0.115 | [27] 0.139 | [28] 0.292 | [31] 0.232 | [35] 0.578 | [36] 0.343 | [37] 0.632 | [39] 0.534 | [42] 0.34 | [43] 0.711 | [45] 0.578 | [50] 0.626 | [52] 0.46 | [55] 0.461 | [57] 0.529 | [60] 0.198 | [62] 0.484 | [63] 0.317 | [64] 0.464 | [66] 0.236
inactive: [1] 0.96 | [2] 0.958 | [3] 0.955 | [4] 0.962 | [5] 0.961 | [6] 0.96 | [7] 0.962 | [8] 0.964 | [9] 0.963 | [10] 0.964 | [11] 0.83 | [12] 0.945 | [13] 0.939 | [14] 0.963 | [15] 0.762 | [17] 0.883 | [18] 0.96 | [19] 0.955 | [20] 0.961 | [22] 0.967 | [23] 0.832 | [29] 0.75 | [30] 0.96 | [32] 0.923 | [33] 0.802 | [34] 0.954 | [38] 0.854 | [40] 0.959 | [41] 0.763 | [44] 0.776 | [46] 0.964 | [47] 0.807 | [48] 0.955 | [49] 0.961 | [51] 0.956 | [53] 0.941 | [54] 0.96 | [56] 0.955 | [58] 0.85 | [59] 0.838 | [61] 0.966 | [65] 0.957 | [67] 0.956 | [68] 0.971 | [69] 0.958 | [70] 0.95 | [71] 0.954
